The values below come from publication PMC3218832.

Targets include RELARELA (p65 homodimer) (Homo sapiens, UniProt Q04206 1-307); p50p50 homodimer (Homo sapiens, UniProt P19838 7-356); RELB subunit;p50 subunit (Homo sapiens;Homo sapiens, UniProt Q01201;P19838 120-401;7-356).
Common to all, as to assay: protein binding microarray; high values mean tight binding
Common to all, as to conditions: dsDNA, one strand shown

A further experiment addresses T1, p52p52 homodimer (Homo sapiens, UniProt Q00653 4-332).
T1 sequence: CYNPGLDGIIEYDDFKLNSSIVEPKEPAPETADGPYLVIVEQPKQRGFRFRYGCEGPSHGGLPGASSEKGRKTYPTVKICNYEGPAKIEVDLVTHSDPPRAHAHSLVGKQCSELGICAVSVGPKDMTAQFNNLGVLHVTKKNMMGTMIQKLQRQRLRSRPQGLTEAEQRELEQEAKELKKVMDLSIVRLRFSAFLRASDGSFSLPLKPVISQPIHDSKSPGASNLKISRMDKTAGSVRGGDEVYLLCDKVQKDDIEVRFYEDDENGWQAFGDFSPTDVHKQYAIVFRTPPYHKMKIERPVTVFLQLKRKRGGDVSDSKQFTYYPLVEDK

Experiment [1] concerns the target RELA (p65) subunit of heterodimer;p50 subunit (Homo sapiens;Homo sapiens, UniProt Q04206;P19838 1-307;7-356).
In experiment [2] the target is RELA (p65) subunit of heterodimer;p52 subunit (Homo sapiens;Homo sapiens, UniProt Q04206;Q00653 1-307;4-332).
The target in a further experiment is T2, RELB subunit;p52 subunit (Homo sapiens;Homo sapiens, UniProt Q01201;Q00653 120-401;4-332).
T2 sequence 1: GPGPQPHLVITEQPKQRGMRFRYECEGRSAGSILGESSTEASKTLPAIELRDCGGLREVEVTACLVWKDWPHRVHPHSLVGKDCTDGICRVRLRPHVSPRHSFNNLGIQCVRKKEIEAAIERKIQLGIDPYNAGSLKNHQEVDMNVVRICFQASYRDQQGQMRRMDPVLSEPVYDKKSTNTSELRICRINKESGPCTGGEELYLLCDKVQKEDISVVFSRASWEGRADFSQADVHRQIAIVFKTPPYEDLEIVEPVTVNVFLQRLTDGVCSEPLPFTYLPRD
T2 sequence 2: T1 sequence

The target of experiment [3] is C-Rel subunit;p50 subunit (Homo sapiens;Homo sapiens, UniProt Q04864;P19838 1-285;7-356).
Experiment [4] deals with T3, C-Rel subunit;p52 subunit (Homo sapiens;Homo sapiens, UniProt Q04864;Q00653 1-285;4-332).
T3 sequence 1: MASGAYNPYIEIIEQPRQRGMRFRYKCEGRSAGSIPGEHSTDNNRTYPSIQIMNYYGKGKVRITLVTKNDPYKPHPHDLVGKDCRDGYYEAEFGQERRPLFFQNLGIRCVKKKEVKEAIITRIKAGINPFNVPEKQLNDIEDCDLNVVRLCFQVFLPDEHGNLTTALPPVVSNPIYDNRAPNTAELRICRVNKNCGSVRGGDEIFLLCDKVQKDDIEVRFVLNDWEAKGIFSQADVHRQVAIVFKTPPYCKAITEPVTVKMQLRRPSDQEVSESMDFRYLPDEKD
T3 sequence 2: T1 sequence

p50p50 homodimer, sequence (P19838 7-356): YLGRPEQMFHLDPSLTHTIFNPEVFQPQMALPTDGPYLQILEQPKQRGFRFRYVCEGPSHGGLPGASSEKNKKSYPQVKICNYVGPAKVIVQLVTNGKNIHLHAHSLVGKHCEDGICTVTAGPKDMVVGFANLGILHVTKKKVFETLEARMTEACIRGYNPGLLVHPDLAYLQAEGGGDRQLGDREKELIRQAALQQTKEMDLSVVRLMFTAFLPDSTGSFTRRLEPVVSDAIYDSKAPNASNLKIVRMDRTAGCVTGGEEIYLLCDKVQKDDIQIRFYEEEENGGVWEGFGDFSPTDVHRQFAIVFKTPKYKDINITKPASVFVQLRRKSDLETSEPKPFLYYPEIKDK
RELARELA (p65 homodimer), sequence (Q04206 1-307): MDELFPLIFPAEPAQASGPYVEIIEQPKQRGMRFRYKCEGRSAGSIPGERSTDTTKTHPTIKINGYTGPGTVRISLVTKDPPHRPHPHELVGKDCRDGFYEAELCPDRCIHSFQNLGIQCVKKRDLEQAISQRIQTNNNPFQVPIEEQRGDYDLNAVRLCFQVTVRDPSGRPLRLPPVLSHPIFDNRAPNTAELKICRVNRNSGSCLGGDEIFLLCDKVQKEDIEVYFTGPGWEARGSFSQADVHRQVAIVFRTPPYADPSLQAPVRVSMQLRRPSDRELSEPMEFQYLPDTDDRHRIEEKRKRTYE
RELA (p65) subunit of heterodimer;p50 subunit, sequence (Q04206 1-307, chain 1 of 2): as the sequence (Q04206 1-307) above
RELA (p65) subunit of heterodimer;p50 subunit, sequence (P19838 7-356, chain 2 of 2): as the sequence (P19838 7-356) above

For AAATATGTCCT, the binding signal with RELARELA (p65 homodimer) was -0.0065 z-score; with p50p50 homodimer, -1.09 z-score; with p52p52 homodimer, -0.534 z-score; in [1] it was -0.78 z-score; in [2] it was -0.678 z-score; with RELB subunit;p50 subunit, -0.828 z-score. Further, the binding signal with RELB subunit;p52 subunit is -0.738 z-score; in experiment [3] it was -0.967 z-score; in experiment [4], -0.696 z-score.

In the case of GGGTACTCCCC, the binding signal is 1.34 z-score with RELARELA (p65 homodimer); 0.682 z-score in the experiment with p50p50 homodimer; 3.13 z-score with p52p52 homodimer; 1.82 z-score in experiment [1]; 2.75 z-score in experiment [2]; 1.95 z-score with RELB subunit;p50 subunit. Also, the binding signal came to 1.96 z-score with RELB subunit;p52 subunit, 1.45 z-score in experiment [3] and 2.17 z-score in [4].

GGGATCGTCCT: the binding signal in the experiment with RELARELA (p65 homodimer) was 0.173 z-score; with p50p50 homodimer it was -0.724 z-score; with p52p52 homodimer it was 0.0256 z-score; in [1], -0.544 z-score; in [2], -0.296 z-score; in the experiment with RELB subunit;p50 subunit, -0.598 z-score. In addition, the binding signal in the experiment with RELB subunit;p52 subunit is -0.614 z-score; in experiment [3] it was -0.493 z-score; in experiment [4] it was -0.166 z-score.

As for AGGTGTCCCCC, the binding signal in the experiment with RELARELA (p65 homodimer) amounted to 0.286 z-score; with p50p50 homodimer, 1.17 z-score; in the experiment with p52p52 homodimer it was 0.966 z-score; in experiment [1] it was 1.2 z-score; in [2], 1.19 z-score; in the experiment with RELB subunit;p50 subunit, 1.21 z-score. The binding signal was determined as 1.46 z-score with RELB subunit;p52 subunit, 1.14 z-score in experiment [3] and 1.02 z-score in experiment [4].

With AGGTAAACCCC, the binding signal worked out at 1.17 z-score in the experiment with RELARELA (p65 homodimer); 0.722 z-score with p50p50 homodimer; 2.16 z-score with p52p52 homodimer; 1.25 z-score in experiment [1]; 1.68 z-score in experiment [2]; 0.79 z-score in the experiment with RELB subunit;p50 subunit. Moreover, the binding signal in the experiment with RELB subunit;p52 subunit turned out to be 1.51 z-score; in experiment [3], 0.88 z-score; in experiment [4], 2.02 z-score.

For the sequence CAATGACCCCC, the binding signal with RELARELA (p65 homodimer) was -0.602 z-score; in the experiment with p50p50 homodimer it was 0.342 z-score; with p52p52 homodimer, 0.0634 z-score; in experiment [1], 0.0857 z-score; in experiment [2], 0.113 z-score; with RELB subunit;p50 subunit it was 0.27 z-score. Further, the binding signal with RELB subunit;p52 subunit was 0.286 z-score; in experiment [3], -0.0621 z-score; in experiment [4], -0.0557 z-score.

As for GAAAGAATCCT, the binding signal with RELARELA (p65 homodimer) was -0.654 z-score; in the experiment with p50p50 homodimer it was -1.19 z-score; with p52p52 homodimer, -0.601 z-score; in experiment [1], -1.12 z-score; in [2], -0.922 z-score; with RELB subunit;p50 subunit, -0.95 z-score. Moreover, the binding signal is -0.787 z-score with RELB subunit;p52 subunit, -1.22 z-score in [3] and -0.804 z-score in [4].

CGATGACCCCT: the binding signal in the experiment with RELARELA (p65 homodimer) was -0.679 z-score; with p50p50 homodimer, -0.0343 z-score; with p52p52 homodimer it was -0.125 z-score; in experiment [1], -0.386 z-score; in experiment [2], -0.154 z-score; in the experiment with RELB subunit;p50 subunit, -0.223 z-score. In addition, the binding signal in the experiment with RELB subunit;p52 subunit was -0.0567 z-score; in [3], -0.665 z-score; in [4], -0.266 z-score.

On to GAAGATGCCCC, for which the binding signal was 0.0529 z-score in the experiment with RELARELA (p65 homodimer); 0.407 z-score with p50p50 homodimer; 0.0127 z-score with p52p52 homodimer; 0.599 z-score in [1]; 0.186 z-score in [2]; 0.421 z-score with RELB subunit;p50 subunit. Further, the binding signal in the experiment with RELB subunit;p52 subunit came out at 0.376 z-score; in experiment [3] it was 0.679 z-score; in experiment [4], 0.228 z-score.

Take GGAGTTCCCCT: the binding signal was found to be 2.77 z-score with RELARELA (p65 homodimer); 1.14 z-score with p50p50 homodimer; 2.83 z-score with p52p52 homodimer; 2.64 z-score in [1]; 2.79 z-score in experiment [2]; 2 z-score with RELB subunit;p50 subunit. Also, the binding signal was determined as 2.29 z-score in the experiment with RELB subunit;p52 subunit, 2.61 z-score in [3] and 3.5 z-score in [4].

In the case of AGATTCCTCCC, the binding signal with RELARELA (p65 homodimer) is 0.213 z-score; in the experiment with p50p50 homodimer it was -0.426 z-score; in the experiment with p52p52 homodimer, -0.138 z-score; in experiment [1], -0.135 z-score; in [2], -0.146 z-score; with RELB subunit;p50 subunit, -0.305 z-score. Moreover, the binding signal with RELB subunit;p52 subunit is -0.191 z-score; in experiment [3], 0.176 z-score; in experiment [4], -0.118 z-score.

For CGAGATTTCCC, the binding signal was 1.93 z-score with RELARELA (p65 homodimer); 0.975 z-score in the experiment with p50p50 homodimer; 0.882 z-score with p52p52 homodimer; 1.43 z-score in [1]; 1.06 z-score in [2]; 0.804 z-score in the experiment with RELB subunit;p50 subunit. Further, the figures for the binding signal (with RELB subunit;p52 subunit; in experiment [3]; in experiment [4]) were 0.926 z-score, 1.31 z-score and 0.887 z-score, respectively.

As for AGAGGGACCCT, the binding signal in the experiment with RELARELA (p65 homodimer) is -0.966 z-score; with p50p50 homodimer, -0.326 z-score; with p52p52 homodimer it was 0.216 z-score; in [1], -0.688 z-score; in experiment [2], -0.129 z-score; with RELB subunit;p50 subunit it was -0.226 z-score. The figures for the binding signal (in the experiment with RELB subunit;p52 subunit; in [3]; in experiment [4]) were -0.0964 z-score, -0.803 z-score and -0.355 z-score, respectively.

Take CGGGTCGTCCT: the binding signal was -0.683 z-score in the experiment with RELARELA (p65 homodimer); -1.36 z-score in the experiment with p50p50 homodimer; -0.504 z-score with p52p52 homodimer; -0.972 z-score in experiment [1]; -0.834 z-score in experiment [2]; -0.864 z-score with RELB subunit;p50 subunit. For the same sequence, the binding signal with RELB subunit;p52 subunit was -0.859 z-score; in experiment [3], -1.15 z-score; in experiment [4] it was -0.64 z-score.
